Results filed as inconclusive are left out. Calls of active or inactive are those of the source. Unless noted, calls follow the shape of the dose curve; as a rule, active = well fitted curve in the direction sought with a large enough effect; inconclusive = small, poorly fitted or top-dose-only effect, or another doubt; inactive = no such curve, though single readings can be large; an effect the other way counts as inactive or inconclusive.
Columns and labels:
[1] = target: Lysosomal acid glucosylceramidase (Homo sapiens) (UniProt P04062); assay: Glucocerebrosidase-p2 (AID 348; in the data active = potency below about 10 µM; also: potency is read from the fitted curve at half-maximal effect); conditions: purified GBA, blue fluorogenic substrate, 40 min
Outline: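 Normal human glucocerebrosidase (0.2 nM) with blue fluorogenic substrate (80 uM final) in citrate/phosphate pH 5.9 with 10mM sodium taurocholate, 0.01% tween-20; 40 min RT, NaOH/glycine stop; fluorescence Ex 365/Em 440; AC50 from a titration from 0.6 nM upwards.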

[2] = AP1 Signaling Pathway (AID 357; active = well fitted curve in either direction with a large enough effect, not every such curve was filed as active;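 also: ME-180 reporter cells stimulated with EGF at its EC50 level; % is scaled to controls: 0 for no effect and ±100 for the full control effect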); conditions: ME-180 AP-1-bla reporter, EGF-induced, beta-lactamase ratio, 5 h; at 7.69 µM (top of the series) unless noted
Outline: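 Cells are seeded overnight, exposed to compound titrations and an EC50 level of EGF for 5 hours at 37 °C, then loaded with CCF4 dye for 2.5 hours. Beta-lactamase activity under the AP-1 element is read as a blue/green ratio.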

[3] = target: Cytochrome P450 1A2 (Homo sapiens) (UniProt P05177); assay: p450-cyp1a2 (AID 410; calls by dose curve; also: potency is read from the fitted curve at half-maximal effect); conditions: recombinant CYP1A2, luciferin-ME demethylation, luminescence; series mostly up to 57 µM
Outline: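 Read-out is luminescence from luciferin produced by CYP1A2 demethylation of Luciferin-ME (100uM, at Km). Detection reagent stopped the 60 min NADPH-dependent reaction; signals were normalized to 57 uM furafylline.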

[4] = NFAT Signaling Pathway (AID 444; active = well fitted curve in either direction with a large enough effect, not every such curve was filed as active;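 also: carbachol stimulus at about its EC50 of 1 µM final; % is scaled to controls: 0 for no effect and ±100 for the full control effect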); conditions: Jurkat NFAT-bla M1, carbachol, beta-lactamase ratio, 5 h; at 7.69 µM (top of the series) unless noted
Outline: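 Read-out: CCF4 FRET ratio (460 nm/530 nm) after 1 h RT dye loading, used for %activity and AC50 from titration series. Cells: Jurkat NFAT-β-lactamase/M1 line, treated with compound plus 1 uM carbachol for 5 h, 37 °C.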

[5] = Stat Signaling Pathway (AID 446; active = well fitted curve in either direction with a large enough effect, not every such curve was filed as active;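 also: ME-180 cervical cancer cells given 40 pM IL-6 alongside compound; SIE-controlled beta-lactamase reporter measured as 460/530 nm FRET emission ratio; % is scaled to controls: 0 for no effect and ±100 for the full control effect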); conditions: ME-180 (cervical carcinoma) SIE beta-lactamase reporter, IL-6 stimulated, 5 h; at 7.69 µM (top of the series) unless noted
Outline: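 Emission at 460 and 530 nm (excitation 405 nm) reports SIE-controlled beta-lactamase in ME-180 cells. Cells received compound with 40 pM IL-6 for 5 hrs at 37 C; data scaled between 300 pM IL-6 and 125 nM JAK-inhibitor controls.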

[6] = target: Glucocorticoid receptor (Homo sapiens) (UniProt P04150); assay: GR-GFP Redistribution (AID 450;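 active = compounds whose dose series gives a full or clear partial fitted curve of increased nuclear translocation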; also: potency is read from the fitted curve at half-maximal effect); conditions: U2OS GR-GFP nuclear translocation, laser cytometry, 2 h
[7] = target: Glucocorticoid receptor (Homo sapiens) (UniProt P04150); assay: GR-EFC Redistribution (AID 451; calls by dose curve; also: potency is read from the fitted curve at half-maximal effect); conditions: CHO-K1 GR-EFC translocation, beta-gal luminescence, 2 h
Outline: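 Translocation of GR-ED fusion to nuclear EA restores b-gal, read by luminescence after 1 h room-temperature detection. Engineered CHO-K1 biosensor cells, 1,000/well, exposed 2 h at 37 C to titrations up to 46 uM final.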

[8] = target: Mitogen-activated protein kinase 10 (Mus musculus) (UniProt Q61831); assay: JNK3 AlphaScreen Assay (AID 530; active = well fitted curve in either direction with a large enough effect, not every such curve was filed as active;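 also: kinase came from lysate of stimulated human HepG2 cells; signal reports phosphorylation of biotinylated GST-cJun 1-79 at Ser73 with 10 µM ATP; % is scaled to controls: 0 for no effect and ±100 for the full control effect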); conditions: JNK3 lysate, c-Jun phosphorylation; series mostly up to 57.1 µM
Outline: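 Kinase buffer: 20 mM Tris-HCl pH 7.6, 10 mM MgCl2, 1 mM DTT, 0.1 mM Na3VO4, 0.01% Tween-20; ATP 10 uM. Substrate biotin-GST-cJun(1-79), enzyme from activated HepG2 lysates. Detection by Ser73 phospho-antibody AlphaScreen.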

[9] = target: Cytochrome P450 2C9 (Homo sapiens) (UniProt P11712); assay: qHTS Assay for Inhibitors and Substrates of Cytochrome P450 2C9 (AID 883); conditions: recombinant CYP2C9, luciferin-H luminescence, 60 min; series mostly up to 57.1 µM; also: potency is read from the fitted curve at half-maximal effect; nearly all actives have a fitted effect of over 60% in size
Outline: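 Turnover of Luciferin-H (100uM, KM) by 10nM human CYP2C9 was measured over 60 min at 37C with NADPH regeneration; inhibitors and some substrates reduce luminescence. Data normalized to sulphaphenazole 57uM.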

[10] = target: Cytochrome P450 3A4 (Homo sapiens) (UniProt P08684); assay: qHTS Assay for Inhibitors and Substrates of Cytochrome P450 3A4 (AID 884); conditions: recombinant CYP3A4, Luciferin-PPXE luminescence; series mostly up to 57.1 µM; also: potency is read from the fitted curve at half-maximal effect; nearly all actives have a fitted effect of over 50% in size
Outline: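 Luminescent readout of luciferin produced by CYP3A4 (20 nM) dealkylation of Luciferin-PPXE, 25 uM (its KM). NADPH-driven reaction ran 60 min at RT after 10 min compound preincubation; data scaled to 57 uM ketoconazole as 100% inhibition.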

[11] = target: Cytochrome P450 3A4 (Homo sapiens) (UniProt P08684); assay: qHTS Assay for Activators of Cytochrome P450 3A4 (AID 885); conditions: recombinant CYP3A4, Luciferin-PPXE luminescence, 60 min; series mostly up to 57.1 µM; also: nearly all actives have a fitted effect of over 65% in size
Outline: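 Activators are scored by enhanced luminescence from CYP3A4 conversion of luciferin-PPXE (25uM, equal to KM) to luciferin, after 60 min at RT with an NADPH-regenerating system.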

[12] = target: Cytochrome P450 2C19 (Homo sapiens) (UniProt P33261); assay: qHTS Assay for Inhibitors and Substrates of Cytochrome P450 2C19 (AID 899); conditions: recombinant CYP2C19, luciferin-H EGE luminescence; series mostly up to 57.1 µM; also: potency is read from the fitted curve at half-maximal effect; nearly all actives have a fitted effect of over 60% in size
Outline: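 Reactions contain 5nM enzyme, 10uM Luciferin-H EGE (KM) and 50mM KPO4; compound preincubates 10 min at 37C, NADPH regeneration starts turnover for 60 min. Luminescence after detection reagent gives activity.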

[13] = target: Dual specificity protein kinase CLK4 (Homo sapiens) (UniProt Q9HAZ1); assay: qHTS Assay for Inhibitors of CDC-like Kinase 4 (ADP-FP Assay) (AID 1795); conditions: Transcreener ADP fluorescence polarization; series mostly up to 50 µM; also: % is scaled to controls: 0 for no effect and ±100 for the full control effect; nearly all actives have a fitted effect of over 60% in size
Outline: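 Recombinant human Clk4 (6.25 nM) phosphorylated RS repeat peptide (100 uM) with 1 uM ATP in Tris pH 7.5/MgCl2/EGTA/DTT/Triton buffer for one hour. ADP was quantified by Transcreener competitive fluorescence polarization against an ADP calibration curve.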

[14] = target: Ubiquitin carboxyl-terminal hydrolase 1 (Homo sapiens) (UniProt O94782); assay: Inhibitors of USP1/UAF1: Pilot qHTS (AID 504865); conditions: purified USP1/UAF1, Ub-rhodamine cleavage fluorescence; series mostly up to 54.9 µM;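 also: rhodamine fluorescence freed from ubiquitin-rhodamine substrate followed over time; top concentration of the series differs between compounds; % is scaled to controls: 0 for no effect and ±100 for the full control effect; nearly all actives have a fitted effect of over 35% in size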
Outline: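 USP1/UAF1 complex (1nM) preincubated with compound 15 min at room temperature, then Ub-Rho substrate (150nM final) added. Fluorescence read kinetically at 480/540 nm, 6 reads every 60 seconds. Buffer: 50mM HEPES pH 7.8, 0.5mM EDTA, 0.1 mg/ml BSA, 1mM TCEP, 0.01% Tween-20.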

[15] = Primary qHTS for small molecule stabilizers of the endoplasmic reticulum resident proteome: Secreted ER Calcium Modulated Protein (SERCaMP) assay (AID 1508630); conditions: SH-SY5Y GLuc-SERCaMP (Gaussia luciferase released on ER calcium loss) secretion, thapsigargin, luminescence; series mostly up to 38.4 µM; also: % is scaled to controls: 0 for no effect and ±100 for the full control effect
Outline: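 The SH-SY5Y reporter protocol was run at 3 concentrations up to 38.3 uM (primary) or 11 concentrations (follow-up): 16 h compound, 100 nM thapsigargin for 4 h, then extracellular luciferase luminescence.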

[16] = target: 3',5'-cyclic-AMP phosphodiesterase 4B (Homo sapiens) (UniProt Q07343); assay: qHTS Assay for Inhibitors of PDE-IV (AID 607; active = well fitted activation curve with a large enough effect in the main read-out, with a control signal flat, not every such curve was filed as active; also: % of control where 0% means no effect); conditions: HEK293 ACTOne CNG channel cells, membrane potential fluorescence; series mostly up to 22.9 µM
Outline: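 The readout is membrane depolarisation from a cAMP-sensing CNG channel, detected with a potential dye at ex 535/em 590. Cells were HEK293-derived (endogenous PDE-IV) at 1000 cells/well, titrated up to 22.9 uM final.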

[17] = target: Cytochrome P450 2D6 (Homo sapiens) (UniProt P10635); assay: qHTS Assay for Inhibitors and Substrates of Cytochrome P450 2D6 (AID 891); conditions: recombinant CYP2D6, luciferin-ME EGE luminescence; series mostly up to 57.1 µM; also: potency is read from the fitted curve at half-maximal effect; nearly all actives have a fitted effect of over 60% in size
Outline: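 Luminescent read-out of luciferin formed by 5 nM human CYP2D6 demethylating 30 uM Luciferin-ME EGE (Km level) over 60 min at room temperature after NADPH regeneration addition. Data normalized to full inhibition by 1.43 uM quinidine.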

Glucocorticoid receptor (Homo sapiens), sequence (P04150 whole entry, looked up, the tested form may be a part): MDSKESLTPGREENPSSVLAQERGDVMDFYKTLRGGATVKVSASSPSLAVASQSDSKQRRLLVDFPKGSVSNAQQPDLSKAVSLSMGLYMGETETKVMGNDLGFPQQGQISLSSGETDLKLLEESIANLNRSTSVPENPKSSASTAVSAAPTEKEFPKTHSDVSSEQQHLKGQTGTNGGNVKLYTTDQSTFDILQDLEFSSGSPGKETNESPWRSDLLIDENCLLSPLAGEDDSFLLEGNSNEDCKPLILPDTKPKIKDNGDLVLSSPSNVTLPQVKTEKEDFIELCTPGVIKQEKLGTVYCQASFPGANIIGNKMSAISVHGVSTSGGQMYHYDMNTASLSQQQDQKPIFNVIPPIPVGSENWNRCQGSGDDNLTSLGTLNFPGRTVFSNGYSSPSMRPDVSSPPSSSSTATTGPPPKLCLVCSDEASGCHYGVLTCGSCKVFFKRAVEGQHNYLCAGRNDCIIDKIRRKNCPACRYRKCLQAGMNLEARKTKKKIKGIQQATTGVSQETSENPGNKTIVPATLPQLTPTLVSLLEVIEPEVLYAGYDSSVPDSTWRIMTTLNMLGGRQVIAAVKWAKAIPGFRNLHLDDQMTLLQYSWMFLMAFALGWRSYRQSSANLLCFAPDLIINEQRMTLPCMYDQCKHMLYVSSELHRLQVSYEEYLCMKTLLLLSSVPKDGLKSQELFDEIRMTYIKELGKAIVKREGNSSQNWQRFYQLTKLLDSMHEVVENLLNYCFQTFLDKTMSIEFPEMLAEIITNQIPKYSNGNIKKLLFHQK
Ubiquitin carboxyl-terminal hydrolase 1 (Homo sapiens), sequence (O94782 whole entry, looked up): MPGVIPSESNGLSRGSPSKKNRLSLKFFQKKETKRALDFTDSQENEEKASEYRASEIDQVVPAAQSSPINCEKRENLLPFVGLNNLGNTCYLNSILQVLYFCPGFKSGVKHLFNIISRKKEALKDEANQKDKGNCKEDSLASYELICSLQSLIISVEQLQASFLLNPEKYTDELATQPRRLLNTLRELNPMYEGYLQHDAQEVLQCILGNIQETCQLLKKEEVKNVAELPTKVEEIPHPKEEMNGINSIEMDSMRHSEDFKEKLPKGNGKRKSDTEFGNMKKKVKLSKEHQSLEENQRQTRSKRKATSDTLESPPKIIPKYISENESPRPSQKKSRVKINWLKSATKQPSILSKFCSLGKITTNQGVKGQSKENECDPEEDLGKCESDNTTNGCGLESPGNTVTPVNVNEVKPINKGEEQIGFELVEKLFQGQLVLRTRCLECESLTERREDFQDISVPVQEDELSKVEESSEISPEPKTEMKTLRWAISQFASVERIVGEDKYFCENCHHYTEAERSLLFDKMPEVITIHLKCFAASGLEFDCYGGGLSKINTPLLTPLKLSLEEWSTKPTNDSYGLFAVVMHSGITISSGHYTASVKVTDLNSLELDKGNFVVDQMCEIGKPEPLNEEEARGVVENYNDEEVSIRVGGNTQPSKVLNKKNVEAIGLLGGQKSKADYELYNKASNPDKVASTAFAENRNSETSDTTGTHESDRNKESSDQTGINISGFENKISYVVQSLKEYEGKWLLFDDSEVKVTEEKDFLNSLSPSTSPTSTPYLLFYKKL
Cytochrome P450 3A4 (Homo sapiens), sequence (P08684 whole entry, looked up): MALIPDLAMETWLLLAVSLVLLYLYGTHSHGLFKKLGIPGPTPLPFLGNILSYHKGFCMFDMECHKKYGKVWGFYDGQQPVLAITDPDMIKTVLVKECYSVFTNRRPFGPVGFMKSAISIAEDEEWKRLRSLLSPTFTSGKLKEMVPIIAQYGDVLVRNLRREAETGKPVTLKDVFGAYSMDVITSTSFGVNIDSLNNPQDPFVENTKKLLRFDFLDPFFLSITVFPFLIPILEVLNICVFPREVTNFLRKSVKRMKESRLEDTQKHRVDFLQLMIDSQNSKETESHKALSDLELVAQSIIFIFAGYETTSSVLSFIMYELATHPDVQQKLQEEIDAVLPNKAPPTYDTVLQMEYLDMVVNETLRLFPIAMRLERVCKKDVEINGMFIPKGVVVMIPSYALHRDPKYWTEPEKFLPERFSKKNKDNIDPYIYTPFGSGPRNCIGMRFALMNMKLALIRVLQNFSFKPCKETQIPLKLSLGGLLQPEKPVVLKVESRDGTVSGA
Cytochrome P450 1A2 (Homo sapiens), sequence (P05177 whole entry, looked up): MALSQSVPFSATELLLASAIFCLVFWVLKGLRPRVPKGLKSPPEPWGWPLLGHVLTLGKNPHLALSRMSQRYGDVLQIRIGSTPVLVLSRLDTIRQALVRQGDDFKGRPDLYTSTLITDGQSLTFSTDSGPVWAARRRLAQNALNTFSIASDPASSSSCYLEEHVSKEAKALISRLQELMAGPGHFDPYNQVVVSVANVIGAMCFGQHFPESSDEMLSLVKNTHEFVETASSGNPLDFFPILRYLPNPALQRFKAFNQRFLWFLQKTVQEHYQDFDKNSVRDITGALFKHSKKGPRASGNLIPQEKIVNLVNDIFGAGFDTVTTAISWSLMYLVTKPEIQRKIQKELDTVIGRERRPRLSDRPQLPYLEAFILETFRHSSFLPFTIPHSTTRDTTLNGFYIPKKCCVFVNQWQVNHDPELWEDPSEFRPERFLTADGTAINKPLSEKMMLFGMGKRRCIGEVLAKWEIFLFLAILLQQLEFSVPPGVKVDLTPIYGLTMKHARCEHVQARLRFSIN
Lysosomal acid glucosylceramidase (Homo sapiens), sequence (P04062 whole entry, looked up): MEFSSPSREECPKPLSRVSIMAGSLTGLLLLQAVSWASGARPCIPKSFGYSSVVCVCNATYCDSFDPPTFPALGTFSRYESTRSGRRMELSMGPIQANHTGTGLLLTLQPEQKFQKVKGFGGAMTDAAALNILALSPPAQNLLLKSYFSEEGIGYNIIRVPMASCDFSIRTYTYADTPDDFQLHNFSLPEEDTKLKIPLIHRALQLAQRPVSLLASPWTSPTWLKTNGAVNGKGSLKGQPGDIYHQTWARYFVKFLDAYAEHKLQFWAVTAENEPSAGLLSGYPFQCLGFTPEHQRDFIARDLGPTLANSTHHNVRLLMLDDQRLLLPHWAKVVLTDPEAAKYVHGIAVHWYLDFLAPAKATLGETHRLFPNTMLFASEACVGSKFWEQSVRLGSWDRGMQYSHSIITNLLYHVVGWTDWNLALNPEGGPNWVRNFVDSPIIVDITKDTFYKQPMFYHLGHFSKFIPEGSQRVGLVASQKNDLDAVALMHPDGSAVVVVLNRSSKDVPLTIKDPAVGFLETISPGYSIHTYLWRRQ
Dual specificity protein kinase CLK4 (Homo sapiens), sequence (Q9HAZ1 whole entry, looked up): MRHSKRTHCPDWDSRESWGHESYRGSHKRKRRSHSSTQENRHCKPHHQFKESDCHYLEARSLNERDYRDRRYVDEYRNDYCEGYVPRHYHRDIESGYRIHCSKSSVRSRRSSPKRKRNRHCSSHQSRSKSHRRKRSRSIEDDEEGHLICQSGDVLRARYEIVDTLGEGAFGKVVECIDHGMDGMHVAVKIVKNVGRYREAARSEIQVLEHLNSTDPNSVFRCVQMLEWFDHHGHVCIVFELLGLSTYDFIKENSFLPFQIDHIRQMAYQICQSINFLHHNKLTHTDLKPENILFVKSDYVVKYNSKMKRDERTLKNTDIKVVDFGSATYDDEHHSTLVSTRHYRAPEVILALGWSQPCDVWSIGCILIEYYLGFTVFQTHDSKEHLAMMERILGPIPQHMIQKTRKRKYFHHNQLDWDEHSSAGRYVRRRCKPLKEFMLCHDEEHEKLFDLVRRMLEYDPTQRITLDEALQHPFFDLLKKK
3',5'-cyclic-AMP phosphodiesterase 4B (Homo sapiens), sequence (Q07343 whole entry, looked up): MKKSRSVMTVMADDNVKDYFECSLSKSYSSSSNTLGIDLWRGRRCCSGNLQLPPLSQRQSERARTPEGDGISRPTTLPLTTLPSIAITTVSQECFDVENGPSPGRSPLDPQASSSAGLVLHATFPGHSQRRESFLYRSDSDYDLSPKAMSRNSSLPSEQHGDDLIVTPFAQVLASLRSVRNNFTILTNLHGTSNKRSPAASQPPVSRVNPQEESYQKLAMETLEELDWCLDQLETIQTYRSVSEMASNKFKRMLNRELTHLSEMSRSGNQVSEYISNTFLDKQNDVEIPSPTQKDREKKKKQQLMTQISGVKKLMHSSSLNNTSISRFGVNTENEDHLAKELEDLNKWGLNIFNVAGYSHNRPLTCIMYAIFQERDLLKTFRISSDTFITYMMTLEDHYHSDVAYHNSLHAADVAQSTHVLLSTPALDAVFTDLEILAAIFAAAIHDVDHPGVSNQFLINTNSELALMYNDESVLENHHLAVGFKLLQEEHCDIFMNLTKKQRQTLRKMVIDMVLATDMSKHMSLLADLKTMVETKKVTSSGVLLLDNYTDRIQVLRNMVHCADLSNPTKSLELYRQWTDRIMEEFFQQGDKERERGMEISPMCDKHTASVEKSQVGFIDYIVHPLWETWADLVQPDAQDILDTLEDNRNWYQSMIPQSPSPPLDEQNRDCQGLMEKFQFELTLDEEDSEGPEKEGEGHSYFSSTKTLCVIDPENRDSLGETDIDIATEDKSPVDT
Cytochrome P450 2C19 (Homo sapiens), sequence (P33261 whole entry, looked up): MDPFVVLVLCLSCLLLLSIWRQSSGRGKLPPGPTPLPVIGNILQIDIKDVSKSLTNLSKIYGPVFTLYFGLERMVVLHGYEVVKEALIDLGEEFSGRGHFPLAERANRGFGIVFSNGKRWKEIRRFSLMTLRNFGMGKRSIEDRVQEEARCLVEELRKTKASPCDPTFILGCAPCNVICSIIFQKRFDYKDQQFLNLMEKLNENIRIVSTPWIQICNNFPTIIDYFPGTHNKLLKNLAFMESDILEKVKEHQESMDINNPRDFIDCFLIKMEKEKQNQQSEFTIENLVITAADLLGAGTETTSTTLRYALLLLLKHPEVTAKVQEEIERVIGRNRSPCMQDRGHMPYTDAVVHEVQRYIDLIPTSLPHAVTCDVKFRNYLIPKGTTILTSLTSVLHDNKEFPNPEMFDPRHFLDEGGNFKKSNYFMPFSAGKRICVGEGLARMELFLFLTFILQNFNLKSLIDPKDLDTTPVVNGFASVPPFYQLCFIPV

COc1cccc(-c2cncnc2NCc2cccs2)c1
active: Potency [3] 1.26 µM | Potency [9] 398 nM | Potency [10] 1.58 µM | Potency [12] 631 nM
inactive: Potency [1] > 11.4 µM | activity change, negative = inhibition [2] -25% | activity change, negative = inhibition [4] 9.12% | activity, negative = inhibition [5] -6.14% | Potency [6] > 46 µM | Potency [7] > 46 µM | Potency [8] | Potency [11] | Potency [13] | Potency [14] | outcome [15]

COCCn1c(=O)c(-c2cccc(C#N)c2)nc2cnc(Nc3ccccc3)nc21
inactive: Potency [1] > 11.4 µM | activity change, negative = inhibition [2] -6.21% | activity change, negative = inhibition [4] 3.3% | activity, negative = inhibition [5] -15.6% | Potency [6] > 9.22 µM | Potency [7] > 46 µM | Potency [8] | Potency [16] | Potency [13] | Potency [14] | outcome [15]

COc1ccc2[nH]cc(CCNc3cc(-c4c(C)noc4C)ncn3)c2c1
inactive: Potency [1] > 11.4 µM | activity change, negative = inhibition [2] 8.05% | activity change, negative = inhibition [4] 0.421% | activity, negative = inhibition [5] -0.948% | Potency [7] > 46 µM | Potency [8] | Potency [16] | Potency [13] | Potency [14] | outcome [15]

Cc1cnc(CNc2nc(-c3ccccc3Cl)nc3ccccc23)cn1
active: Potency [3] 6.31 µM
inactive: Potency [1] > 11.4 µM | activity change, negative = inhibition [4] 9.67% | activity, negative = inhibition [5] -10.8% | Potency [6] > 46 µM | Potency [7] > 46 µM | Potency [8] | Potency [16] | Potency [11] | Potency [13] | Potency [14] | outcome [15]

c1cncc(CNc2ccnc(-c3cccnc3)n2)c1
inactive: Potency [1] > 11.4 µM | activity change, negative = inhibition [2] 8.01% | activity change, negative = inhibition [4] 10.2% | activity, negative = inhibition [5] 8.94% | Potency [6] > 46 µM | Potency [7] > 46 µM | Potency [8] | Potency [16] | Potency [13] | Potency [14] | outcome [15]

COc1ccc(CNc2ncncc2-c2cccc(NS(C)(=O)=O)c2)c(OC)c1
inactive: Potency [1] > 2.29 µM | activity change, negative = inhibition [2] -14.5% | activity, negative = inhibition [5] 17.9% | Potency [6] > 46 µM | Potency [7] > 46 µM | Potency [8] | Potency [16] | Potency [11] | Potency [13] | Potency [14] | outcome [15]
active: Potency [3] 15.8 µM | Potency [10] 0.251 µM

COc1ccc2[nH]cc(CCNc3ccnc(-c4ccc5c(c4)OCO5)n3)c2c1
inactive: activity change, negative = inhibition [2] -11.1% | activity change, negative = inhibition [4] -4.51% | activity, negative = inhibition [5] -13.4% | Potency [6] > 46 µM | Potency [7] > 46 µM | Potency [8] | Potency [16] | Potency [11] | Potency [13] | outcome [15]
active: Potency [1] 7.76 µM | Potency [3] 0.631 µM | Potency [10] 2.51 µM | Potency [17] 7.94 µM | Potency [12] 631 nM

Reference: PubChem BioAssay (NCATS)
